In the supplement of paper PMC4709259:
Structures can show the parent of a compound that is named as a salt. ± gives the standard deviation.

Tests used:
Jurkat [1] = experiment: mean cell size (FSC-A) relative to DMSO control (fraction of control); higher = larger cells; settings: 48 h
Method in brief: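 Jurkat cells at 600 cells/µl were incubated for 1 h and then treated for 48h with the Enzo Screen-Well FDA Approved Drug Library v2.0 at 25µM, with DMSO at 0.9% (v/v) final. Compounds that reduced counts below 20% of controls were retested in 10-fold dilutions down to 25nM. Cell count and mean cell size, taken as forward scatter area, were measured by flow cytometry relative to solvent-only controls. Each plate carried 6-12 controls, and values are means of 3 biological replicates.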

Jurkat [2] = experiment: cell count relative to DMSO control (fraction of control); higher = more cells (less growth inhibition); settings: 48 h

| SMILES | mean cell size (Jurkat [1]) | cell count (Jurkat [2]) |
| --- | --- | --- |
| CC1CNc2c(cccc2S(=O)(=O)N[C@@H](CCCNC(=N)N)C(=O)N2CC[C@@H](C)C[C@@H]2C(=O)O)C1 (some centres undefined) [Argatroban] (concentration: 25 µM) | 0.938 ± 0.025 | 0.702 ± 0.023 |
| C=CC1=C(C(=O)O)N2C(=O)[C@@H](NC(=O)/C(=N\O)c3csc(N)n3)[C@H]2SC1 [Cefdinir] (concentration: 25 µM) | 0.976 ± 0.059 | 0.765 ± 0.12 |
| O=P(O)(O)C(O)(Cc1cccnc1)P(=O)(O)O [Risredonic Acid] (concentration: 25 µM) | 0.964 ± 0.048 | 0.428 ± 0.091 |
| C/C(=C\C(=O)OCCCCCCCCC(=O)O)C[C@@H]1OC[C@H](C[C@@H]2O[C@H]2[C@@H](C)[C@H](C)O)[C@@H](O)[C@H]1O [Mupirocin] (concentration: 25 µM) | 0.928 ± 0.065 | 0.525 ± 0.18 |
| CO[C@H]1/C=C/O[C@@]2(C)Oc3c(C)c(O)c4c(O)c(c(/C=N/N5CCN(C6CCCC6)CC5)c(O)c4c3C2=O)NC(=O)/C(C)=C\C=C\[C@H](C)[C@H](O)[C@@H](C)[C@@H](O)[C@@H](C)[C@H](OC(C)=O)[C@@H]1C [Rifapentine] (concentration: 25 µM) | 0.887 ± 0.025 | 0.275 ± 0.088 |
| C[C@]12C=CC(=O)C=C1CC[C@@H]1[C@@H]2C(=O)C[C@@]2(C)[C@H]1CC[C@]2(O)C(=O)CO [Prednisone] (concentration: 25 µM) | 1 ± 0.042 | 0.689 ± 0.13 |
| CC(C)CN(C[C@@H](O)[C@H](Cc1ccccc1)NC(=O)O[C@H]1CO[C@H]2OCC[C@H]21)S(=O)(=O)c1ccc(N)cc1 [Darunavir] (concentration: 25 µM) | 1.01 ± 0.037 | 0.62 ± 0.062 |
| CC(C)NCC(O)COc1ccc(CCOCC2CC2)cc1 (centres undefined) [Betaxolol·HCl] (concentration: 25 µM) | 1.01 ± 0.038 | 0.95 ± 0.17 |
| OC(CCN1CCCCC1)(c1ccccc1)C1CC2C=CC1C2 (centres undefined) [Biperiden·HCl] (concentration: 25 µM) | 0.951 ± 0.055 | 0.654 ± 0.12 |
| C[C@H]1C[C@H]2[C@@H]3CCC4=CC(=O)C=C[C@]4(C)[C@@]3(F)[C@@H](O)C[C@]2(C)[C@@]1(O)C(=O)CO [Betamethasone] (concentration: 25 µM) | 0.914 ± 0.018 | 0.764 ± 0.084 |
| CCN(CC)CC#CCOC(=O)C(O)(c1ccccc1)C1CCCCC1 (centres undefined) [Oxybutynin Chloride] (concentration: 25 µM) | 0.904 ± 0.022 | 0.895 ± 0.049 |
| c1ccc2c(CC3=NCCN3)cccc2c1 [Naphazoline·HCl] (concentration: 25 µM) | 0.94 ± 0.024 | 0.864 ± 0.024 |
| NC1=NCC2c3ccccc3Cc3ccccc3N12 (centres undefined) [Epinastine·HCl] (concentration: 25 µM) | 0.951 ± 0.014 | 1.06 ± 0.077 |
| CCCCC[C@H](O)/C=C/[C@H]1[C@H](O)CC(=O)[C@@H]1CCCCCCC(=O)O [Alprostadil] (concentration: 25 µM) | 0.872 ± 0.0094 | 0.73 ± 0.12 |
| Cc1ccc(C)c(OCCCC(C)(C)C(=O)O)c1 [Gemfibrozil] (concentration: 25 µM) | 0.956 ± 0.026 | 0.91 ± 0.048 |
| COc1ccc2cc([C@H](C)C(=O)O)ccc2c1 [Naproxen] (concentration: 25 µM) | 0.941 ± 0.041 | 0.661 ± 0.1 |
| CC[C@H]1OC(=O)[C@H](C)C(=O)[C@H](C)[C@@H](O[C@@H]2O[C@H](C)C[C@H](N(C)C)[C@H]2O)[C@](C)(OC)C[C@@H](C)C(=O)[C@H](C)[C@H]2N(CCCCn3cnc(-c4cccnc4)c3)C(=O)O[C@]12C [Telithromycin] (concentration: 25 µM) | 0.921 ± 0.049 | 0.949 ± 0.057 |
| COC1=CC(=O)C[C@@H](C)[C@]12Oc1c(Cl)c(OC)cc(OC)c1C2=O [Griseofulvin] (concentration: 2.5 µM) | 0.975 ± 0.02 | 0.865 ± 0.099 |
| Cn1ccnc1S [Methimazole] (concentration: 25 µM) | 0.951 ± 0.011 | 0.842 ± 0.092 |
| Cc1onc(-c2c(Cl)cccc2Cl)c1C(=O)N[C@@H]1C(=O)N2[C@@H]1SC(C)(C)[C@@H]2C(=O)O [Dicloxacillin·Na Salt Monohydrate] (concentration: 25 µM) | 0.939 ± 0.0097 | 1.07 ± 0.06 |
| O=C(NCC1CCCCN1)c1cc(OCC(F)(F)F)ccc1OCC(F)(F)F (centres undefined) [Flecainide Acetate] (concentration: 25 µM) | 0.97 ± 0.014 | 0.725 ± 0.033 |
| OCCOCCN1CCN(C2=Nc3ccccc3Sc3ccccc32)CC1 [Quetiapine Fumarate] (concentration: 25 µM) | 0.929 ± 0.035 | 0.534 ± 0.17 |
| COc1ccc(-c2ccc3cc(C(=O)O)ccc3c2)cc1C12CC3CC(CC(C3)C1)C2 [Adapalene] (concentration: 2.5 µM) | 1.1 ± 0.1 | 0.269 ± 0.081 |
| Cc1oncc1C(=O)Nc1ccc(C(F)(F)F)cc1 [Leflunomide] (concentration: 25 µM) | 1.07 ± 0.025 | 0.606 ± 0.038 |

| SMILES | mean cell size (Jurkat [1]) | cell count (Jurkat [2]) |
| --- | --- | --- |
| Cc1ncc([N+](=O)[O-])n1CCO [Metronidazole] (concentration: 25 µM) | 0.928 ± 0.012 | 0.75 ± 0.047 |
| CC(C)n1c(/C=C/[C@H](O)C[C@H](O)CC(=O)O)c(-c2ccc(F)cc2)c2ccccc21 [Fluvastatin·Na] (concentration: 25 µM) | 0.972 ± 0.059 | 0.492 ± 0.12 |
| Cn1c2ncnc-2c(O)n(C)c1=O [Oxtriphylline] (concentration: 25 µM) | 0.953 ± 0.021 | 0.761 ± 0.13 |
| O=C1[C@H](CC[C@H](O)c2ccc(F)cc2)[C@@H](c2ccc(O)cc2)N1c1ccc(F)cc1 [Ezetimibe] (concentration: 25 µM) | 1.03 ± 0.022 | 0.639 ± 0.061 |
| CCCCCN(C)CCC(O)(P(=O)(O)O)P(=O)(O)O [Ibandronate·Na Monohydrate] (concentration: 25 µM) | 0.941 ± 0.063 | 0.298 ± 0.14 |
| O=C(O)CCc1nc(-c2ccccc2)c(-c2ccccc2)o1 [Oxaprozin] (concentration: 2.5 µM) | 0.966 ± 0.014 | 1.03 ± 0.013 |
| CN(C)c1cc(NC(=O)CNC(C)(C)C)c(O)c2c1C[C@H]1C[C@H]3[C@H](N(C)C)C(=O)C(C(N)=O)=C(O)[C@@]3(O)C(=O)C1=C2O [Tigecycline] (concentration: 25 µM) | 1.01 ± 0.051 | 0.784 ± 0.06 |
| Cc1cn([C@@H]2C[C@@H](O)[C@H](CO)O2)c(=O)[nH]c1=O [Telbivudine] (concentration: 25 µM) | 0.927 ± 0.037 | 1.04 ± 0.17 |
| O=C1Cc2cc(CCN3CCN(c4nsc5ccccc45)CC3)c(Cl)cc2N1 [Ziprasidone] (concentration: 25 µM) | 0.98 ± 0.062 | 0.838 ± 0.098 |
| O=C1N=C(O)CN1N=Cc1ccc(-c2ccc([N+](=O)[O-])cc2)o1 [Dantrolene·Na] (concentration: 25 µM) | 1 ± 0.021 | 0.837 ± 0.068 |
| CCC(C)n1ncn(-c2ccc(N3CCN(c4ccc(OCC5COC(Cn6cncn6)(c6ccc(Cl)cc6Cl)O5)cc4)CC3)cc2)c1=O (centres undefined) [Itraconazole] (concentration: 25 µM) | 1.11 ± 0.071 | 0.323 ± 0.026 |
| CCCCNc1cc(C(=O)O)cc(S(N)(=O)=O)c1Oc1ccccc1 [Bumetanide] (concentration: 25 µM) | 0.952 ± 0.015 | 0.863 ± 0.022 |
| CN(C)CCC[C@@]1(c2ccc(F)cc2)OCc2cc(C#N)ccc21 [Escitalopram] (concentration: 25 µM) | 1.06 ± 0.039 | 0.382 ± 0.085 |
| CNC(=C[N+](=O)[O-])NCCSCc1ccc(CN(C)C)o1 [Ranitidine·HCl] (concentration: 25 µM) | 1 ± 0.049 | 0.895 ± 0.11 |
| NS(=O)(=O)c1cc(C2(O)NC(=O)c3ccccc32)ccc1Cl (centres undefined) [Chlorthalidone] (concentration: 25 µM) | 1.03 ± 0.028 | 0.918 ± 0.044 |
| O=C(O)Cc1ccccc1Nc1c(Cl)cccc1Cl [Diclofenac·Na Salt] (concentration: 25 µM) | 0.978 ± 0.039 | 0.725 ± 0.073 |
| Cc1cn(-c2cc(NC(=O)c3ccc(C)c(Nc4nccc(-c5cccnc5)n4)c3)cc(C(F)(F)F)c2)cn1 [Nilotinib] (concentration: 25 µM) | 0.979 ± 0.037 | 0.762 ± 0.086 |
| NS(=O)(=O)Cc1noc2ccccc12 [Zonisamide] (concentration: 25 µM) | 1 ± 0.05 | 0.561 ± 0.25 |
| CN(C)c1ccc(O)c2c1C[C@H]1C[C@H]3[C@H](N(C)C)C(=O)C(C(N)=O)=C(O)[C@@]3(O)C(=O)C1=C2O [Minocycline] (concentration: 2.5 µM) | 0.969 ± 0.027 | 0.894 ± 0.04 |
| O=C(O)c1cccnc1 [Niacin (Known As Vitamin B3, Nicotinic Acid And Vitamin Pp)] (concentration: 25 µM) | 0.945 ± 0.053 | 0.426 ± 0.096 |
| CN(C)CCC(c1ccc(Cl)cc1)c1ccccn1 (centres undefined) [Chlorpheniramine Maleate] (concentration: 25 µM) | 0.961 ± 0.02 | 0.917 ± 0.11 |
| CCN(CC)CC(=O)Nc1c(C)cccc1C [Lidocaine·HCl·H2O] (concentration: 25 µM) | 1.01 ± 0.033 | 1.03 ± 0.14 |
| CC(=O)NCCCS(=O)(=O)O [Acamprosate] (concentration: 25 µM) | 1.05 ± 0.062 | 0.933 ± 0.097 |
